Experiment [1] deals with Sphingosine kinase 1 (Homo sapiens) (UniProt Q9NYA1). Conditions: at 1 µM.
In experiment [2] the target is T1, Sphingosine kinase 2 (Homo sapiens) (UniProt Q9NRA0).
T1 sequence (whole entry): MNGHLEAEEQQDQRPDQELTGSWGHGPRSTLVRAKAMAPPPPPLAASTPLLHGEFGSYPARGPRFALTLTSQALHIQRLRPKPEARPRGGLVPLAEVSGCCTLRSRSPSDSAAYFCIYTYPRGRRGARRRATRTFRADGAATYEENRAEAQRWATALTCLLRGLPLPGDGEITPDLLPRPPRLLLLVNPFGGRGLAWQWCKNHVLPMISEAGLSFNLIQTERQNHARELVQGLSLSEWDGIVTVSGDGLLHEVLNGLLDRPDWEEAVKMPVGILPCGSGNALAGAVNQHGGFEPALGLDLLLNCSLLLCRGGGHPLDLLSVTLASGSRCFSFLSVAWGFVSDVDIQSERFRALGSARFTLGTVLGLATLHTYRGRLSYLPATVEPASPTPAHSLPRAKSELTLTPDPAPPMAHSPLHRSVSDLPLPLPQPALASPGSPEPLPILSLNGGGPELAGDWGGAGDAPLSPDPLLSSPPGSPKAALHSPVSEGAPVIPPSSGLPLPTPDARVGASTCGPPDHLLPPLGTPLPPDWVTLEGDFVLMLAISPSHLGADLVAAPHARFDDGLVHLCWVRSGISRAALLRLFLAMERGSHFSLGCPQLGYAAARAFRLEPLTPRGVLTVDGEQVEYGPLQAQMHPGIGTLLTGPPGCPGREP
Conditions: at 0.1 µM.

For experiment [3], the target named is T1, Sphingosine kinase 2 (Homo sapiens). To be noted: at 1 µM.
Experiment [4] deals with Casein kinase II subunit alpha (Homo sapiens) (UniProt P68400). To be noted: at 0.1 µM.
The target is the same in experiment [5]. To be noted: at 1 µM.
Experiment [6] concerns the target T2, Inhibitor of nuclear factor kappa-B kinase subunit alpha (Homo sapiens) (UniProt O15111).
T2 sequence (whole entry): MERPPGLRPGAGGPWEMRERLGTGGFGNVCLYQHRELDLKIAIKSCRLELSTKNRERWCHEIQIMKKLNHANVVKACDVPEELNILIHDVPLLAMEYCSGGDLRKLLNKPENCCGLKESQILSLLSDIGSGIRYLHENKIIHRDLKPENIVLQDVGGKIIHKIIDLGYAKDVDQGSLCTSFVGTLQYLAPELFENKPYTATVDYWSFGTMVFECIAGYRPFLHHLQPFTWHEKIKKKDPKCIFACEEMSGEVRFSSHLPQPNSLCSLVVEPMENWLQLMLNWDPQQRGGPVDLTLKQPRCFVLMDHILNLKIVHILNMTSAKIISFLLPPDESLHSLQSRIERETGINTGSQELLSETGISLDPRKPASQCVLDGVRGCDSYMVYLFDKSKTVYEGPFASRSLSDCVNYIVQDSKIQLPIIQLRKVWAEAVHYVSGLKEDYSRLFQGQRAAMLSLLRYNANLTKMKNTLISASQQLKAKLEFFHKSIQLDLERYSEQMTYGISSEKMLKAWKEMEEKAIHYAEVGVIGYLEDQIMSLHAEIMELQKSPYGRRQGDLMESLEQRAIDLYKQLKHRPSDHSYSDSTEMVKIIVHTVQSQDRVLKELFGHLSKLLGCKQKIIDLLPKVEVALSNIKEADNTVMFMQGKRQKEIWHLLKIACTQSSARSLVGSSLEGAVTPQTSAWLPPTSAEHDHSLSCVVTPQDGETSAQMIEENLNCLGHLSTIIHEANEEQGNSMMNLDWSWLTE
Conditions: at 0.1 µM.

In experiment [7] the target is T2, Inhibitor of nuclear factor kappa-B kinase subunit alpha (Homo sapiens). To be noted: at 1 µM.
Experiment [8] deals with T3, Inhibitor of nuclear factor kappa-B kinase subunit beta (Homo sapiens) (UniProt O14920).
T3 sequence (whole entry): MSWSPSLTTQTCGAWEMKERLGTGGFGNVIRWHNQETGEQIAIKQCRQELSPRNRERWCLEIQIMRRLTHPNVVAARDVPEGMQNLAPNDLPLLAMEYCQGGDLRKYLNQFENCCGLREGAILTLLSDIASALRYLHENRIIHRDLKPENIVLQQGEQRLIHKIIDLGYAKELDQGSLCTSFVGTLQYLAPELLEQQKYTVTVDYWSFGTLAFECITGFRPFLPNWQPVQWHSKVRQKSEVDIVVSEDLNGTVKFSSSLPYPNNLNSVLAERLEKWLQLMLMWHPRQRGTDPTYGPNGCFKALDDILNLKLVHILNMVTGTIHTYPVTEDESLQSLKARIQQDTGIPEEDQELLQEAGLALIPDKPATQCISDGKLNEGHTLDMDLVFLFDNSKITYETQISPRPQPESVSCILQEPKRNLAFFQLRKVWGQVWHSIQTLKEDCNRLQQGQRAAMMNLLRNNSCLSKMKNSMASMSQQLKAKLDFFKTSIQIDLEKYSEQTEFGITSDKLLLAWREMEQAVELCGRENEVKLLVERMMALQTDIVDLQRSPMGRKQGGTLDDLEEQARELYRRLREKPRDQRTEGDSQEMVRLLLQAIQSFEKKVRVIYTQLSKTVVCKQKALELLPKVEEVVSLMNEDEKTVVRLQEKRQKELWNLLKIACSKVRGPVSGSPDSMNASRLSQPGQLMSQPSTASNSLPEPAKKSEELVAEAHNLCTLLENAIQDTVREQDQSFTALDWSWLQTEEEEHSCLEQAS
Conditions: at 0.1 µM.

Experiment [9] deals with T3, Inhibitor of nuclear factor kappa-B kinase subunit beta (Homo sapiens). To be noted: at 1 µM.
Experiment [10] concerns the target T4, Inhibitor of nuclear factor kappa-B kinase subunit epsilon (Homo sapiens) (UniProt Q14164).
T4 sequence (whole entry): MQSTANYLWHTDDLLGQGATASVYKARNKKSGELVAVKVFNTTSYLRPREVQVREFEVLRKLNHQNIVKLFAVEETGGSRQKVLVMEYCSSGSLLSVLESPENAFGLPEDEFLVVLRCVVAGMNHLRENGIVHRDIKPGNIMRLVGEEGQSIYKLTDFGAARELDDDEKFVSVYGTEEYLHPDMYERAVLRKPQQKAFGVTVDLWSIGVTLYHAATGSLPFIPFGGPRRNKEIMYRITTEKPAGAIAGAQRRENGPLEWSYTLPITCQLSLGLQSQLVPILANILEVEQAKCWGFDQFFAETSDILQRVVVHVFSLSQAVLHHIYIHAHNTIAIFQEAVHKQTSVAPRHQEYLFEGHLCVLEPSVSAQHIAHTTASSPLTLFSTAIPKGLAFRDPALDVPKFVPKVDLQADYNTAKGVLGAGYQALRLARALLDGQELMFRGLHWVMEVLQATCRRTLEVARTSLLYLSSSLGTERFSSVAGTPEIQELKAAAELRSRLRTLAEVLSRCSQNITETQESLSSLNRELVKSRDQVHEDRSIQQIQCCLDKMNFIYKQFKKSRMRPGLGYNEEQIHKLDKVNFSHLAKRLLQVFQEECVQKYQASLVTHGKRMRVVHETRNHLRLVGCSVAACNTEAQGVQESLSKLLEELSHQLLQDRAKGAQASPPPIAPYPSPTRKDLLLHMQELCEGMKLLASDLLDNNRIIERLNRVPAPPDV
Conditions: at 0.1 µM.

The target of experiment [11] is T4, Inhibitor of nuclear factor kappa-B kinase subunit epsilon (Homo sapiens). Conditions: at 1 µM.
For experiment [12], the target named is T5, Serine/threonine-protein kinase Nek1 (Homo sapiens) (UniProt Q96PY6).
T5 sequence (whole entry): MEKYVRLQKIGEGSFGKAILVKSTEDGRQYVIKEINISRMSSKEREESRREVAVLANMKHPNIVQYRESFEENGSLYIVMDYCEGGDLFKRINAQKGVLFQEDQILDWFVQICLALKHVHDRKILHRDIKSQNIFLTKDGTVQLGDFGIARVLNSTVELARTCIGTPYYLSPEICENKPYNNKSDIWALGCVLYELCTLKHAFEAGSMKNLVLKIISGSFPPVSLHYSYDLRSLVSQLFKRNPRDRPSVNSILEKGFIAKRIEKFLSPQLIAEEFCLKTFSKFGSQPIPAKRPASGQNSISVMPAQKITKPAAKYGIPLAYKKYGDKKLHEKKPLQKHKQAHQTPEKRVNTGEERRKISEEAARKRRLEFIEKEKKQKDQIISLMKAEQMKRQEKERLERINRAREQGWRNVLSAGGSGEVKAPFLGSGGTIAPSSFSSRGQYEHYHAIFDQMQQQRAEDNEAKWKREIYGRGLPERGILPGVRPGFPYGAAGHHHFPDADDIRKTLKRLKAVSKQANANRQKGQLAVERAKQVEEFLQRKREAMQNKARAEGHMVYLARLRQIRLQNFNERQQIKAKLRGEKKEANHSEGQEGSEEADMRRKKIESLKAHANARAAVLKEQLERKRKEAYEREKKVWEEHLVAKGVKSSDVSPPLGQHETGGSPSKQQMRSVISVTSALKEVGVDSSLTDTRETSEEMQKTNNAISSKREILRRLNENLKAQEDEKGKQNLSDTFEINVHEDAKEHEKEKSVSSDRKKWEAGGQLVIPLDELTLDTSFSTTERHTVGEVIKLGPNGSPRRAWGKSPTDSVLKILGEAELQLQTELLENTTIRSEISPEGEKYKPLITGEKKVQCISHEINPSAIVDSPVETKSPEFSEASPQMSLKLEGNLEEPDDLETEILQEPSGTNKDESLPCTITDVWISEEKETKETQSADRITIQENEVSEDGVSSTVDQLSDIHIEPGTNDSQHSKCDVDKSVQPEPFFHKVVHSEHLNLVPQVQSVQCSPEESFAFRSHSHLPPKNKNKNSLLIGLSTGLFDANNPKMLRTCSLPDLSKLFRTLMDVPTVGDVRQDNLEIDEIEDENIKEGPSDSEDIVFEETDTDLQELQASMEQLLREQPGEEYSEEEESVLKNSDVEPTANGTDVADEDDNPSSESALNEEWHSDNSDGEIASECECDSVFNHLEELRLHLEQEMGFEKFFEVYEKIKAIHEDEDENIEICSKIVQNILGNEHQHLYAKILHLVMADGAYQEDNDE
To be noted: at 0.1 µM.

The target in experiment [13] is T5, Serine/threonine-protein kinase Nek1 (Homo sapiens). To be noted: at 1 µM.
In experiment [14] the target is T6, Serine/threonine-protein kinase Nek2 (Homo sapiens) (UniProt P51955).
T6 sequence (whole entry): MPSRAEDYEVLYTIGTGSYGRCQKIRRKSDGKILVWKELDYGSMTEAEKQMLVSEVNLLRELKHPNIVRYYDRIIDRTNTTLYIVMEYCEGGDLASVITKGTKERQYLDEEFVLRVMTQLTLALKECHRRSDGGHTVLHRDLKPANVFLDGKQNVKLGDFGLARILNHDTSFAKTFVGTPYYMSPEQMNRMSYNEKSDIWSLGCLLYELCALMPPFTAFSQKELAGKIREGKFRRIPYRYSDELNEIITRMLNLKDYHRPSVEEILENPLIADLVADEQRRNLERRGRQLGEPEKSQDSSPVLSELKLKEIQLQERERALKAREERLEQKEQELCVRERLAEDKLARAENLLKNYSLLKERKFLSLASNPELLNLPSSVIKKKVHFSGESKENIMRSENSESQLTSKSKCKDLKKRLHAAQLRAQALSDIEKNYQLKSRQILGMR
To be noted: at 0.1 µM.

The target of experiment [15] is T6, Serine/threonine-protein kinase Nek2 (Homo sapiens). Conditions: at 1 µM.
The target of experiment [16] is Serine/threonine-protein kinase Nek6 (Homo sapiens) (UniProt Q9HC98). To be noted: at 0.1 µM.
The target is the same in experiment [17]. Conditions: at 1 µM.
For experiment [18], the target named is Serine/threonine-protein kinase Nek7 (Homo sapiens) (UniProt Q8TDX7). Conditions: at 0.1 µM.
For experiment [19] the target is unchanged. To be noted: at 1 µM.
The target in experiment [20] is T7, Serine/threonine-protein kinase Nek9 (Homo sapiens) (UniProt Q8TD19).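 Also: reported value is the mean percent inhibition of NEK9.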
T7 sequence (whole entry): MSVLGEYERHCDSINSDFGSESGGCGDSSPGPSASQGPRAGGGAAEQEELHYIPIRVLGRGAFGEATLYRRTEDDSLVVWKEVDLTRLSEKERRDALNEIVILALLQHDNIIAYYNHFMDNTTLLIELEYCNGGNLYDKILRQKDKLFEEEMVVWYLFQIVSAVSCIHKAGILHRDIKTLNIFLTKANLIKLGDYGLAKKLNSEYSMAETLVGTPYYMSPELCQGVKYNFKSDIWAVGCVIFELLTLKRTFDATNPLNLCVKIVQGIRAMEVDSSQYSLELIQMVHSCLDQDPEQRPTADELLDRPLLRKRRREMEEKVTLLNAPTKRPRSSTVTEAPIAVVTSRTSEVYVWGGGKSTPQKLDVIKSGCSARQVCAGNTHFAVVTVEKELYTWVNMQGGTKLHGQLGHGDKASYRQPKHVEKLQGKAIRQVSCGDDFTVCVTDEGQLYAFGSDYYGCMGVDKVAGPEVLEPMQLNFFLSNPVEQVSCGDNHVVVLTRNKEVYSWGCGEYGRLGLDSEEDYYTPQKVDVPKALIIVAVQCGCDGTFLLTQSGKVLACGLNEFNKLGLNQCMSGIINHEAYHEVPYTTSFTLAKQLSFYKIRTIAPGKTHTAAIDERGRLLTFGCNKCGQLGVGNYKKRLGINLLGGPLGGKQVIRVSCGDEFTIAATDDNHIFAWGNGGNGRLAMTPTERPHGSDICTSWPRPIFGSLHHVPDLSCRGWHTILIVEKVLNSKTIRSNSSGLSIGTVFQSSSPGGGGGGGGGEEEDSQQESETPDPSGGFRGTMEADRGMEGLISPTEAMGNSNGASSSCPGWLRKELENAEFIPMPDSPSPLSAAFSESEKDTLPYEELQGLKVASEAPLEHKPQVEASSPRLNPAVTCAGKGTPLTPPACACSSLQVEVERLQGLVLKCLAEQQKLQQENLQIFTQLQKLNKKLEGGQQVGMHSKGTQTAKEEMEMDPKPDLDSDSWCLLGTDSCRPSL
To be noted: at 0.1 µM.

Each structure is given as a SMILES string.

Sequence of Serine/threonine-protein kinase Nek6 (Homo sapiens) (Q9HC98 whole entry): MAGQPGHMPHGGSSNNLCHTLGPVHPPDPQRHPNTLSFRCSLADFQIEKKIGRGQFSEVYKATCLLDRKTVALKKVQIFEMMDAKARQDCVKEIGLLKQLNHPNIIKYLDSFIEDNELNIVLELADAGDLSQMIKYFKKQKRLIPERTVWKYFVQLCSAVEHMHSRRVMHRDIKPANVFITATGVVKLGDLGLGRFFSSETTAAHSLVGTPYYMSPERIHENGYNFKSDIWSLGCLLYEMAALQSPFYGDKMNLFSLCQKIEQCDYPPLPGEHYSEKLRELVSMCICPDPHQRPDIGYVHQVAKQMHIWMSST
Sequence of Casein kinase II subunit alpha (Homo sapiens) (P68400 whole entry, looked up): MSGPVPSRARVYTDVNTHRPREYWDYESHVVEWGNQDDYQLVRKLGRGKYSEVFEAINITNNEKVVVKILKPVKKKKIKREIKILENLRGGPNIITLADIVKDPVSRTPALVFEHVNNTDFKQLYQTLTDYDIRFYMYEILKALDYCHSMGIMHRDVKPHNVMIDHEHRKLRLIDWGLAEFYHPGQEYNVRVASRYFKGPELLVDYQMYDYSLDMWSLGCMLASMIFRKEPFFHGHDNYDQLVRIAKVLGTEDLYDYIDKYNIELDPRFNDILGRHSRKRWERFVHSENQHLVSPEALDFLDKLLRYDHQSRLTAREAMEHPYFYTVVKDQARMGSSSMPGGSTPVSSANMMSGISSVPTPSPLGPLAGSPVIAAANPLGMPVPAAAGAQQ
Sequence of Serine/threonine-protein kinase Nek7 (Homo sapiens) (Q8TDX7 whole entry, looked up): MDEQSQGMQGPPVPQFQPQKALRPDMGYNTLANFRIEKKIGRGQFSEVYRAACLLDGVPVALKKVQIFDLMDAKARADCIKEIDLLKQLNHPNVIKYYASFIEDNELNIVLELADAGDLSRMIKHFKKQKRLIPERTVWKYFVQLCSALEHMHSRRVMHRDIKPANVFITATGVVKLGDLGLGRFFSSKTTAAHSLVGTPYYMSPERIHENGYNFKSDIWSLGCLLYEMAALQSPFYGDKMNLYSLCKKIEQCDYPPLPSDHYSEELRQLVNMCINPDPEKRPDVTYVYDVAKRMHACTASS
Sequence of Sphingosine kinase 1 (Homo sapiens) (Q9NYA1 whole entry): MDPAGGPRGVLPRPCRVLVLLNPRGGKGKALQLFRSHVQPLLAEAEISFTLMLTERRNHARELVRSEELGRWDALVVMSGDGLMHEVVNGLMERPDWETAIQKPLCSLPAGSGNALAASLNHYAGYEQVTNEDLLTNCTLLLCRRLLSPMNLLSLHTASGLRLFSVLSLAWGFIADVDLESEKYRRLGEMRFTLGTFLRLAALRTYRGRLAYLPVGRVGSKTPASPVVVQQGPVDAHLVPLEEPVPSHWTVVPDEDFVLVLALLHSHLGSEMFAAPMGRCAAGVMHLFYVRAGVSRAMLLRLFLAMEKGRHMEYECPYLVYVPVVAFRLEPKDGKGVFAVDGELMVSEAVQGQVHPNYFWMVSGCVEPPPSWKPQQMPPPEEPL

Usually inhibition stands for the relative decrease from the control value, in per cent. On to `CCn1c(-c2nonc2N)nc2cnc(Oc3cccc(NC(=O)c4ccc(N(C)C)cc4)c3)cc21`, for which the inhibition was -3.07% in experiment [1]; 0% in [2]; 2.32% in experiment [3]; 0.64% in experiment [4]; 0.04% in experiment [5]; 5.93% in [6]. For the same molecule, the inhibition in experiment [7] stood at 2.52%; in [8], 2.96%; in experiment [9], 1.85%; in experiment [10], 3.07%; in [11] it was 14.1%; in [12] it was 1.17%. For the same molecule, the inhibition in experiment [13] was 4.28%; in experiment [14], 2.85%; in experiment [15] it was 1.24%; in experiment [16] it was 0.89%; in [17], 2.25%; in [18], 3.09%. Also, the inhibition in [19] was found to be 1.46%; in experiment [20], 7.55%.
